According to PubChem BioAssay (Tox21):
Records with an inconclusive call do not appear. Entries that show only a call come without a potency. Activity calls are given as the source filed them. Calls follow the shape of the dose curve; as a rule, active = well fitted cell-killing curve with a large enough effect in the repeat runs; inconclusive = weak or mixed curves, or effect the other way; inactive = flat fitted curve, though single readings scatter.

Assay: qHTS assay to identify small molecule agonists of the TGF-beta/Smad signaling pathway - cell viability counter screen (AID 1346829); also: top concentration of the series differs between compounds; nearly all actives have a fitted effect of over 45% in size
Details: SBE-bla HEK293T viability, CellTiter-Glo luminescence, 5 h; series mostly up to 76.8 µM
Excerpt: National Center for Advancing Translational Sciences [NCATS]
NIH Chemical Genomics Center [NCGC]
U.S. Environmental Protection Agency [EPA]
National Institutes of Environmental Health Sciences [NIEHS]
National Toxicology Program [NTP]
U.S. Food and Drug Administration [FDA]
Transforming growth factor beta (TGF-beta) superfamily consists of a large number of structurally related dimeric proteins that act as hormones or local mediators in regulating a wide range of biological functions. This superfamily includes TGF-betas themselves, the bone morphogenetic proteins (BMPs) and the activins. These ligands induce oligomerization of serine/threonine receptor kinases and phosphorylate the cytoplasmic signaling molecules of Smad protein family. CellSensor SBE-bla HEK 293T cell line (Life Technologies, Carlsbad, CA), responsive to TGF-beta was used to screen Tox21 10K compound library for identification of agonists/antagonists of the Smad signaling pathway. This cell line contains a beta-lactamase reporter gene under control of the Smad binding element (SBE) stably integrated into HEK 293T cells. Also cytotoxicity of the compounds was tested in parallel by measuring the cell viability using CellTiter-Glo assay system in the same wells.
Tox21 Assay Protocol Summary:
SBE-bla HEK 293T cells were dispensed at 4,000/well in 6 uL of assay medium into black wall/clear-bottom 1536-well plates using a Multidrop Combi (ThermoFisher Scientific, Waltham, MA) dispenser. After the assay plates were incubated at 37 C and 5% CO2 for an overnight, 23 nL of compounds dissolved in DMSO, positive controls or DMSO only was transferred to the assay plate by a Pintool station (Kalypsys, San Diego, CA). The assay plates were incubated at 37 C and 5% CO2 for 5 hr. One uL of LiveBLAzer B/G FRET substrate (Life Technologies) was added using a Flying Reagent Dispenser (FRD, Aurora Discovery, San Diego, CA) and the plates were incubated at room temperature for 2 hr. Fluorescence intensity (405 nm excitation, 460 nm and 530 nm emissions) was measured using an Envision plate reader (PerkinElmer, Shelton, CT). For cytotoxicity read, 4 uL of CellTiter-Glo reagent (Promega Corporation, Madison, WI) was added to each well of the assay plates using FRD. After 30min incubation at room temperature, the luminescence intensity was measured using ViewLux plate reader (PerkinElmer).

| Compound | Potency | activity change, negative = cytotoxicity |
| --- | --- | --- |
| CCOC(=O)CCl | inactive | – |
| BrCC1CO1 (stereo not given) | inactive | – |
| S=C=S | inactive | – |
| O=C(Cl)C(Cl)Cl | inactive | – |
| O=c1[nH]oc2c1CCNC2 | inactive | – |
| CCOP(=S)(OCC)Oc1ccc(Cl)cc1Cl | inactive | – |
| C1CN2CCC1CC2 | inactive | – |
| CCOP(=O)(CN(CCO)CCO)OCC | inactive | – |
| N#CC(Br)(Br)C(N)=O | inactive | – |
| CC(Cl)(Cl)Cl | inactive | – |
| ClC(Cl)(Cl)Cl | inactive | – |
| CN(C)C(=O)Oc1cc(OC(=O)N(C)C)cc(C(O)CNC(C)(C)C)c1 (stereo not given) | inactive | – |
| Cn1c(CCCC(=O)O)nc2cc(N(CCCl)CCCl)ccc21 | inactive | – |
| N[C@@H]1C[C@H]1c1ccccc1 | inactive | – |
| C=CCCC#N | inactive | – |
| NNC(N)=O | inactive | – |
| CC(C)(C)C(=O)C(Cl)Cl | inactive | – |
| CCCOC(=O)Cc1ccc(OCC(=O)N(CC)CC)c(OC)c1 | inactive | – |
| Nc1c(Cl)c(F)nc(OCC(=O)O)c1Cl | inactive | – |
| COP(=O)(O)OC | inactive | – |

| Compound | Potency | activity change, negative = cytotoxicity |
| --- | --- | --- |
| C#CCOC(=O)/C=C(C)/C=C/CC(C)CCCC(C)C (stereo not given) | inactive | – |
| ClCC1CO1 (stereo not given) | inactive | – |
| CC(C)(C1CCC(O)CC1)C1CCC(O)CC1 (stereo not given) | inactive | – |
| C/C(=N\NC(=O)Nc1cc(F)cc(F)c1)c1ncccc1C(=O)O | inactive | – |
| CNC(=O)NC(O)C(Cl)(Cl)Cl (stereo not given) | inactive | – |
| O=S1(=O)OCCO1 | inactive | – |
| C[C@H](CN1CCOCC1)C(C(=O)N1CCCC1)(c1ccccc1)c1ccccc1 | inactive | – |
| N#CN | inactive | – |
| Cc1ccc2cc(C)ccc2c1 | inactive | – |
| Cc1ccc2c(c1)C1CN(C)CCC1N2 (stereo not given) | – | -8.68% [at 15.8 µM] (inactive) |
| O=C1CC(=O)NC(=O)N1 | inactive | – |
| CC[C@@H](CO)NC(=O)[C@@H]1C=C2c3cccc4[nH]cc(c34)C[C@H]2N(C)C1 | inactive | – |
| CC(C)[N+](C)(CCC(C(N)=O)(c1ccccc1)c1ccccc1)C(C)C | inactive | – |
| CCCCCCCCBr | inactive | – |
| COc1ccccc1OC | inactive | – |
| CC(C)(C)c1cc(O)ccc1O | inactive | – |
| CCC(CC)(CNC(=O)CCCO)c1cccc(OC)c1 | inactive | – |
| Clc1cc2c(cc1Cl)Oc1cc(Cl)c(Cl)cc1O2 | – | 9.06% [at 0.29 µM] (inactive) |
| Cc1ccc(Cl)c(O)c1 | inactive | – |
| BrCCc1ccccc1 | inactive | – |
